Inconclusive results are not listed. Calls of active or inactive are those of the source. Rule for the calls: active = hit-call score of the fitted dose curve at least 0.9, where 1 is the maximum; inconclusive = response in the unintended direction; inactive = score below 0.9.
Key:
[1] = ATG_XTT_Cytotoxicity: Cytotoxicity Assessment in the Attagene TRANS-FACTORIAL HepG2 Assay (AID 2283584)
Procedure, shortened: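 Transfect HepG2 with GAL4-UAS reporter units, dose compound, incubate 24 h, then measure viable cell number by XTT. Fit concentration response against DMSO baseline.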

[2] = TOX21_p53_BLA_p2_viability: Viability Assessment in the Tox21 HCT-116 p53 Agonism Beta-lactamase Assay, Phase 2 (AID 2283591);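 note: compound exposure lasted 16 h at 37 °C; actives lower the ATP signal meaning cytotoxicity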
Procedure, shortened: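 HCT-116 p53-bla cells (4000/well) rested 5 h at 37C, then received compounds in DMSO (217-fold dilution) for 16 h at 37C, 5% CO2. After the CCF4 read, CellTiter-Glo was added; ATP luminescence was read after 30 min at room temperature.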

[3] = biological target: Cellular tumor antigen p53 (Homo sapiens) (UniProt P04637); assay: TOX21_p53_BLA_p2_ratio: Tox21 HCT-116 p53 Agonism Beta-lactamase Assay, Ratio, Phase 2 (AID 2283592)
Procedure, shortened: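 Cleaved-to-uncleaved substrate ratio (460 vs 530 nm) measured in HCT116 cells with an inducible beta-lactamase reporter linked to p53 activity. Compounds incubated 16 h at 37C before 2 h room-temperature CCF4-AM loading.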

[4] = TOX21_p53_BLA_p3_viability: Viability Assessment in the Tox21 HCT-116 p53 Agonism Beta-lactamase Assay, Phase 3 (AID 2283593);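 note: cells exposed to compound for 16 h before reading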
Procedure, shortened: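 HCT-116 cells (4000/well) rested 5 h at 37C, then got DMSO compounds by pin tool (217-fold dilution) for 16 h at 37C, 5% CO2. After the bla read, CellTiter-Glo was added and luminescence read at 30 min, room temperature.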

[5] = TOX21_p53_BLA_p4_viability: Viability Assessment in the Tox21 HCT-116 p53 Agonism Beta-lactamase Assay, Phase 4 (AID 2283597);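 note: hits lower the luminescence signal meaning cytotoxicity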
Procedure, shortened: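 Viability is taken as cellular ATP: after 16 h compound exposure of HCT116 cells and a 2 h room-temperature CCF4-AM substrate step, CellTiter-Glo reagent is added and luminescence is measured 30 min later.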

[6] = TOX21_p53_BLA_p5_viability: Viability Assessment in the Tox21 HCT-116 p53 Agonism Beta-lactamase Assay, Phase 5 (AID 2283600)
Procedure, shortened: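 Viability is taken from cellular ATP content, measured by luciferase luminescence in the same wells after the beta-lactamase ratio read. Cells are seeded at 4000 per well and exposed to DMSO-dissolved compounds, diluted 217-fold, for 16 h.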

[7] = biological target: Cellular tumor antigen p53 (Homo sapiens) (UniProt P04637); assay: TOX21_p53_BLA_p4_ratio: Tox21 HCT-116 p53 Agonism Beta-lactamase Assay, Ratio, Phase 4 (AID 2283601)
Procedure, shortened: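 HCT116 cells carrying an inducible beta-lactamase reporter were plated at 4000 cells/well, rested 5 h, then exposed to compounds in DMSO (217-fold dilution) for 16 h at 37C. CCF4-AM substrate was loaded 2 h at room temperature; 460/530 nm emission ratio scored gain-of-signal versus DMSO.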

[8] = biological target: Cellular tumor antigen p53 (Homo sapiens) (UniProt P04637); assay: TOX21_p53_BLA_p5_ratio: Tox21 HCT-116 p53 Agonism Beta-lactamase Assay, Ratio, Phase 5 (AID 2283599)
Procedure, shortened: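 HCT-116 cells carrying a p53-inducible beta-lactamase reporter were seeded at 4000 cells/well and dosed after 5 h with compound in DMSO (217-fold dilution). After 16 h at 37C, CCF4-AM substrate was added for 2 h, and the 460/530 nm emission ratio was scored as gain-of-signal versus DMSO.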

[9] = biological target: Cellular tumor antigen p53 (Homo sapiens) (UniProt P04637); assay: TOX21_p53_BLA_p3_ratio: Tox21 HCT-116 p53 Agonism Beta-lactamase Assay, Ratio, Phase 3 (AID 2283596)
Procedure, shortened: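 Cells were seeded at 4000/well, rested 5 h at 37C, then dosed with DMSO compound solutions (217-fold dilution) for 16 h. CCF4-AM substrate was loaded for 2 h at room temperature, and the 460/530 nm emission ratio was fitted for gain of signal versus DMSO.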

Cellular tumor antigen p53 (Homo sapiens), sequence (P04637 whole entry, looked up): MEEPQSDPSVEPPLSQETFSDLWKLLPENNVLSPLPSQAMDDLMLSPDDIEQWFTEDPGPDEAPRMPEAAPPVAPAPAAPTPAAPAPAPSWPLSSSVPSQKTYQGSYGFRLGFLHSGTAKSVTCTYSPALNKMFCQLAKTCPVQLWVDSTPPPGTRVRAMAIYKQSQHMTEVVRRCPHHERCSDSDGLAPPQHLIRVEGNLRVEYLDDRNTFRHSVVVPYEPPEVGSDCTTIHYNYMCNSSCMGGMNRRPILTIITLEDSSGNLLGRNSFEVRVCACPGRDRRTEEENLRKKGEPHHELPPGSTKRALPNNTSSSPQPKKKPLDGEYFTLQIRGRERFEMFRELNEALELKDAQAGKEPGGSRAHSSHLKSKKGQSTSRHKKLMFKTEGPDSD

Compound	outcome [1]	outcome [2]	outcome [3]	outcome [4]	outcome [5]	outcome [6]	outcome [7]	outcome [8]	outcome [9]	AC50 [2]	AC50 [4]	AC50 [5]	AC50 [7]
O=C(O)CCCCC1CCSS1 (stereo not given)	inactive	inactive	inactive	inactive	inactive	inactive	inactive	–	–	–	–	–	–
CN(C)C(=N)N=C(N)N	inactive	inactive	inactive	inactive	–	inactive	inactive	inactive	–	–	–	–	–
CCCCNC(=O)NS(=O)(=O)c1ccc(N)cc1	inactive	inactive	inactive	–	–	inactive	inactive	inactive	inactive	–	–	–	–
CCC(C)CCCC(C)(C)O (stereo not given)	inactive	inactive	inactive	inactive	–	–	inactive	–	–	–	–	–	–
CC(C)(C)c1cc(CCC(=O)NN)cc(C(C)(C)C)c1O	inactive	inactive	inactive	–	inactive	inactive	–	inactive	inactive	–	–	–	–
COCCOCCOCCOCCOCCO	inactive	inactive	inactive	inactive	–	–	inactive	inactive	inactive	–	–	–	–
CCCCOCCOCCSC#N	inactive	inactive	inactive	–	–	inactive	inactive	inactive	inactive	–	–	–	–
CCC(=O)OCCC(C)CCC=C(C)C (stereo not given)	inactive	inactive	inactive	–	inactive	inactive	–	inactive	inactive	–	–	–	–
CCN(CC)CCOC(=O)c1ccc(N)cc1	inactive	inactive	inactive	–	inactive	inactive	inactive	inactive	inactive	–	–	–	–
CC(C)C1CCC(O)CC1 (stereo not given)	inactive	inactive	inactive	inactive	inactive	inactive	inactive	–	–	–	–	–	–
C=CC(=O)OCC(O)COc1ccccc1 (stereo not given)	inactive	–	–	–	–	inactive	–	inactive	–	45.5 µM (active)	75.6 µM (active)	48.2 µM (active)	37.6 µM (active)
C=C(C)C(=O)O	inactive	inactive	–	inactive	inactive	inactive	inactive	inactive	inactive	–	–	–	–
C[C@H]1C[C@@H]2[C@H]([C@@H](O)C[C@@]3(C)[C@H]2CC[C@]3(O)C(=O)CO)[C@@]2(C)C=CC(=O)C=C12	inactive	inactive	–	inactive	inactive	–	inactive	–	inactive	–	–	–	–

— PubChem BioAssay (EPA / NIEHS)
